ROC1-CUL1 inh: human ROC1-CUL1 E3 ligase inhibition; P62877+Q13616; in vitro K48 di-Ub FRET, acceptor:donor ratio, 45 min; inhibition, % at 10 µM; actives 0.6% (n = 140,000); AID 1347404; in the data active = inhibition above about 25%
* hit, by the source's call. Many of the other results were omitted from the sample, so hits are more common in it than they were.

SMILES	ROC1-CUL1 inh
CC(C)CCCC(C)C1CCC2C3CC=C4CC(OC(=O)Oc5ccc(C=O)cc5)CCC4(C)C3CC(C)C12 (stereo not given)	1
CCOC(=O)c1cnc2c(ccc3ccccc32)c1NCCOC	-3
COc1cccc(/C=C2/C(=O)NN(c3ccc(C)cc3)C2=O)c1	-2
COc1ccc(Cl)cc1NC(=O)c1c(NCc2ccc(C)o2)sc2c1CCCCC2	26*
O=C1NC(=O)N(c2ccccc2F)C(=O)/C1=C/c1cccn1-c1ccc(Br)cc1	2
Fc1ccc(N2CCN(/C=C/c3nnnn3-c3ccc(Br)cc3)CC2)cc1	5
C=CCc1cc(/C=c2/sc3n(c2=O)C(c2cccc(OC)c2OCC)C(C(=O)OCC)=C(C)N=3)cc(OC)c1O (stereo not given)	-11
c1cc2c(s1)COCc1sccc1-2	45*
Cn1cccc1/C=C/c1cc(Br)c(/C=C/c2cccn2C)cc1Br	95*
CCOc1cc[n+](CC)c(-c2ccccc2)n1	0
Cn1cc(CN2CCCC2C(=O)Nc2ccc(-c3nc4ccccc4o3)cc2)cn1 (stereo not given)	2
Fc1ccc(C(c2ccc(F)cc2)N2CCN(Cc3cccnc3)CC2)cc1	-4
O=C(CSc1nc(-c2ccccc2)c(-c2ccccc2)[nH]1)c1ccc(O)c(O)c1O	101*
Fc1ccc(-c2oncc2-c2nnnn2-c2ccccc2)cc1	-15
CCC(CC)C(=O)N1CCN(S(=O)(=O)c2ccc(F)cc2)CC1	7
O=C(c1ccc2ccccc2c1)C1CCCN(C(=O)CCN2CCCC2=O)C1 (stereo not given)	-5
CCOC(=O)C1=C(c2ccccc2)N=c2s/c(=C/c3ccccc3O)c(=O)n2C1c1cccc(OC)c1 (stereo not given)	1
CO[C@H]1[C@H](NC(=O)c2ccccn2)c2ccccc2C12CCN(C(=O)C#Cc1ccccc1)CC2	2
CC1CC(C)CN(CC(O)COC23CC4CC(CC(C4)C2)C3)C1 (stereo not given)	1
CC(=O)Oc1c(Cl)c(=O)n(C)c2ccccc12	60*
CN(C)c1ccc(/C=C2\C(=O)NN(c3ccccc3)C2=O)cc1Br	-4
Nc1ccc(S(=O)(=O)N2CCc3ccccc32)cc1	5
COc1cccc(-c2ccccc2NC(=O)C2CCN(Cc3ccc(CO)o3)CC2)c1	8
C=CCn1ccc(-c2cccc(-c3cc(C(=O)N4CCCC4)ccn3)c2)n1	3
COC(=O)COc1ccccc1/C=C1\C(=O)NC(=O)N(c2ccc(C34CC5CC(CC(C5)C3)C4)cc2)C1=O	41*
SMILES	ROC1-CUL1 inh
Cn1cc(C(c2cccs2)c2cn(C)c3ccccc23)c2ccccc21	3
CC(C)(C)C1CCC(C(=O)NCC2CCCO2)CC1 (stereo not given)	11
Cc1[nH][nH]c(=O)c1C(c1cccc(OCc2ccccc2Cl)c1)c1c(C)[nH][nH]c1=O	-9
Fc1cccc(C2(CNc3ccnn3Cc3cccnc3)CCOC2)c1 (stereo not given)	5
CCOc1cc(/C=C2\C(=O)NC(=S)N(c3ccc(Br)cc3)C2=O)cc(Br)c1O	7
CCSc1nnc(NC(=O)C(C)C)s1	0
N#CC1C(=N)Oc2n[nH]c(-c3ccc4c(c3)OCO4)c2C1c1ccc(F)c(Br)c1 (stereo not given)	-6
COc1ccc(CNC(=O)N=C2CN(CC(C)C)C(=O)c3ccccc32)cc1	2
Cc1n[nH]c(=O)c2nn(-c3cccc(Cl)c3)c(C)c12	4
CCCC(=O)Nc1ccc(Cl)c(NC(=S)NC(=O)c2ccc(OCc3ccccc3)cc2)c1	-16
COCc1cc(=O)[nH]c(SCc2ccc(Cl)cc2)n1	0
CCCOc1ccc(/C=C2\C(=O)N(c3ccc(C)cc3)C(C)=C2C(=O)OC)cc1OCC	-9
O=C(NNC(=O)C(c1ccccc1)c1ccccc1)C1CCCCC1	2
O=C(CSc1nc2ccccc2nc1SCC(=O)c1ccccc1)c1ccccc1	-4
O=[N+]([O-])c1c(N2CCCC2)ncnc1N1CCOCC1	3
O=C1NN(c2cccc(Cl)c2)C(=O)/C1=C/c1ccc(Cl)cc1	64*
COc1ccc(C(C)OC2CC(=O)CC3C(=O)c4cccc(O)c4C(=O)C23)cc1 (stereo not given)	2
N#CC1C(=N)Oc2cc(O)c(C=Nc3cccc(F)c3)cc2C1c1ccco1 (stereo not given)	48*
Cc1ccc(-c2nn3c(N)c(C=C4C=Nc5ccccc54)c(=O)nc3s2)cc1	2
O=c1oc(-c2ccccc2Br)nc2c(Cl)cccc12	10
CC1=NN(c2nc(-c3ccc(Br)cc3)cs2)C(=O)C1N=Nc1nccs1 (stereo not given)	78*
Cc1ccc(C(O)C#CC23CC4CC(CC(C4)C2)C3)o1 (stereo not given)	99*
Cn1nc(C(=O)N2CCN(c3ccc(Cl)cc3)CC2)c2c1-c1ccccc1SC2	1
CCCN1C(=O)/C(=C\c2cccn2-c2cccc(C(F)(F)F)c2)C(=O)N(c2ccccc2)C1=S	5
CC(C)n1ccc2c(cnc3nc(-c4ccccc4)nn32)c1=O	0
CC(C)c1ccc2c(c1)[C@@H]1C=CC[C@@H]1[C@H](c1ccc(S(=O)(=O)N3CCOCC3)cc1)N2	31*
COc1ccccc1OC(C)C(=O)NC1CCCCCC1 (stereo not given)	5
CCN(CC)c1ncnc2scc(-c3cccs3)c12	-2
COc1ccccc1N1C(=O)c2cccc3c(Nc4cccc(Cl)c4)c([N+](=O)[O-])cc(c23)C1=O	-6
C=CCN1C(=O)/C(=C\c2ccc(N(C)C)cc2)N=C1SCC(=O)Nc1ccccc1	13

Source: PubChem
